Three sequences from paper PMC8384837, “Expanding the binding specificity for RNA recognition by a PUF domain” can be followed below.

The target in the experiment is PUM1 PUF domain R1-RST (Homo sapiens, UniProt Q14671 828-1176, S863R;R864S;Q867T). Kind of experiment: yeast three-hybrid, YBZ-1, SC-Leu-His + 0.5 mM 3-AT, 4 days. Conditions: tags: N-Gal4 AD-HA kept; label: inside an RPR1-promoter hybrid RNA with tandem MS2 sites; ssRNA. In outline: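 The interaction score is the log change in variant frequency from input to selection. Scores were computed in log2 with a pseudocount of 1 for absent variants, using Illumina sequencing of PCR-amplified repeat regions. The input came from four days on SC-Leu and the selection from four days on SC-Leu-His + 0.5 mM 3-AT. The cells were strain YBZ-1 (LexA–MS2 coat fusion, HIS3 reporter) co-expressing Pumilio-1 PUF domain libraries and matching RNA elements from a centromeric plasmid.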
Regarding “GGCUAGAACUAGUGGAUCCCCCGGCGCCCGGCGGCUCGAGCCCGGGUAAGUGUAAAUUGUCUGCAUGCCGCCGGGCGCCAUGCCUGCAGGUCGACUCUAGAAAACAUG”, the binding signal was 3.88 log2 enrichment (interaction score).

Regarding “GGCUAGAACUAGUGGAUCCCCCGGCGCCCGGCGGCUCGAGCCCGGGUAAGUGUAAAUGGUCUGCAUGCCGCCGGGCGCCAUGCCUGCAGGUCGACUCUAGAAAACAUG”, the binding signal was 2.92 log2 enrichment (interaction score).

Regarding “GGCUAGAACUAGUGGAUCCCCCGGCGCCCGGCGGCUCGAGCCCGGGUAAGUGUAAAUCGUCUGCAUGCCGCCGGGCGCCAUGCCUGCAGGUCGACUCUAGAAAACAUG”, the binding signal was 5.18 log2 enrichment (interaction score).
